Reference: the supplement of paper PMC6555819

What was measured:
Experiment in all cases: PBM binding z-score (relative to random genomic background probes); higher = stronger binding; sequences stand for … in GC…GCGATTGACAGCGTAGAATGAAGG
[1] = test system: FXR:RXRa (NR concentration 270 nM, RXRa partner concentration 90 nM)
How it was run: (§1)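 The probes on custom Agilent 4×180K protein-binding microarrays were double-stranded, with 34-nt variable regions bearing direct-repeat seeds, single-nucleotide variants, half-site ablations and random human genomic background sequences. Incubation lasted 1 h with ligand-free nuclear receptor dimers in PBS pH 7.4, 2% milk, 0.02% Triton X-100, 1 mM DTT, 0.2 mg/mL BSA and 0.4 mg/ml salmon testes DNA. Antibodies against each partner (one per run) detected bound dimers, and fluorescence scans were regression-normalized. Binding z-scores take the random background probes as reference.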

[2] = test system: LXRa:RXRa (NR concentration 270 nM, RXRa partner concentration 90 nM)
How it was run: as §1

[3] = test system: LXRa homodimer (NR concentration 270 nM)
How it was run: as §1

[4] = test system: LXRb:RXRa (NR concentration 270 nM, RXRa partner concentration 90 nM)
How it was run: as §1

[5] = test system: LXRb homodimer (NR concentration 270 nM)
How it was run: as §1

[6] = test system: PPARa:RXRa (NR concentration 270 nM, RXRa partner concentration 90 nM)
How it was run: as §1

[7] = test system: PPARg:RXRa (NR concentration 180 nM, RXRa partner concentration 90 nM)
How it was run: as §1

[8] = test system: PPARg:RXRa 270nM:90nM, anti-RXR (NR concentration 270 nM, RXRa partner concentration 90 nM)
How it was run: as §1

[9] = test system: PPARg:RXRa 30nM:10nM, anti-RXR (NR concentration 30 nM, RXRa partner concentration 10 nM)
How it was run: as §1

[10] = test system: PPARg:RXRa 90nM:30nM, anti-RXR (NR concentration 90 nM, RXRa partner concentration 30 nM)
How it was run: as §1

[11] = test system: PPARg:RXRa DBDmut IVT, anti-RXR (DBD mutation: RXRa K156A/R161A, NR concentration 270 nM, RXRa partner concentration 90 nM)
How it was run: as §1

[12] = test system: PPARg:RXRa IVT, anti-PPARg (NR concentration 270 nM, RXRa partner concentration 90 nM)
How it was run: as §1

[13] = test system: PPARg DBDmut:RXRa IVT, anti-PPARg (DBD mutation: PPARg1 K132A/R137A, NR concentration 270 nM, RXRa partner concentration 90 nM)
How it was run: as §1

[14] = test system: PPARg DBDmut IVT, anti-PPARg (DBD mutation: PPARg1 K132A/R137A, NR concentration 270 nM)
How it was run: as §1

[15] = test system: PPARg homodimer (NR concentration 180 nM)
How it was run: as §1

[16] = test system: PXR:RXRa (NR concentration 270 nM, RXRa partner concentration 90 nM)
How it was run: as §1

[17] = test system: PXR homodimer (NR concentration 270 nM)
How it was run: as §1

[18] = test system: RARa:RXR (NR concentration 270 nM, RXRa partner concentration 90 nM)
How it was run: as §1

[19] = test system: RARa homodimer (NR concentration 270 nM)
How it was run: as §1

[20] = test system: RARb:RXRa (NR concentration 270 nM, RXRa partner concentration 90 nM)
How it was run: as §1

Sequence	PBM binding z-score [1]	PBM binding z-score [2]	PBM binding z-score [3]	PBM binding z-score [4]	PBM binding z-score [5]	PBM binding z-score [6]	PBM binding z-score [7]	PBM binding z-score [8]	PBM binding z-score [9]	PBM binding z-score [10]	PBM binding z-score [11]	PBM binding z-score [12]	PBM binding z-score [13]	PBM binding z-score [14]	PBM binding z-score [15]	PBM binding z-score [16]	PBM binding z-score [17]	PBM binding z-score [18]	PBM binding z-score [19]	PBM binding z-score [20]
CTCGAAAGGTCGGTTGAGGTGAGTATGCGGATAA	2.51	1.72	-0.105	1.27	-0.0928	2.67	0.178	1.24	0.131	0.771	0.239	1.05	-0.43	0.0422	1.08	2.93	0.0767	2.11	0.202	3.01
TAGACAGGGTCAAAGGCCAGAGTACGAATGTCGA	7.27	4.51	-0.0175	3.89	0.611	5.99	7.49	6.93	4.3	6.42	0.674	3.81	1.39	0.376	1.55	4.13	0.121	5.65	0.0319	4.28
TCATATAGGTAAAAGGTGAAACTCGGTGTGGTAA	2.3	2.26	0.259	2.39	0.198	5.64	9.08	8.59	8.64	9.69	5.96	5.4	0.902	1.04	1.99	2.27	0.443	3.48	1.82	2.26
TCTTCTAGATCAAGCAGGTTAAGAAAGCCTGAGT	0.122	0.597	-0.208	0.619	-0.0275	0.769	-0.479	1.7	3.16	2.53	1.76	0.683	0.767	0.698	0.504	0.69	0.108	0.523	-0.00815	0.276
TCTTGTAGATCAATAGAGGTTAGGAAAGTGCGCT	1.24	1.49	0.276	0.914	0.11	1.62	0.163	2.04	3.13	2.57	2	0.75	0.694	0.358	0.823	2.06	0.156	1.41	0.518	0.535
TCAGACAGGTGAAGGTAAATCAGGTACGCAGTCG	1.69	1.37	0.109	1.11	0.081	1.6	0.829	2.39	4.45	3.31	2.98	1.27	-0.386	0.474	1.11	0.994	0.51	1.26	0.658	1.4
CCTACTGGGCCAAGGTGATTGATCAGTCAAAGCA	-0.711	-0.732	-0.784	-0.722	-1.14	0.274	1.29	2.08	0.0836	1.45	3.98	3.6	-0.461	-1.01	-0.0957	-0.771	-0.714	-0.606	-1.01	0.182
CCTACTGGGCCAAAGGTCATCGATTCCAATGCTC	4.44	5.28	3.59	4.41	0.378	6.8	11.5	10.6	10.6	11.5	4.64	6.76	0.425	-0.332	3.7	5.15	0.811	6.16	1.37	4.7
CCTACTGGACCACGAAAGGTCATTGATTCAGTGA	3.93	5	5.74	4.47	1.54	4.5	2.84	3.67	1.47	2.9	3.39	3.26	0.692	0.507	3.78	5.28	2.09	5.61	2.84	4.02
CCTTACGGCTCACTCCAGGTTATAGCATCGGAGT	0.29	0.942	1.31	0.0567	0.303	-0.0224	0.265	-0.277	0.181	-0.238	0.594	-0.0865	-0.339	-0.313	0.301	-0.0761	0.257	0.372	0.095	0.00286
ACTATTAGTTGACTTAGGGCAACCGCTACGACGC	0.0697	0.317	-0.0272	-0.056	0.492	-0.0454	0.482	-0.131	0.1	-0.0911	-0.144	0.703	0.862	0.674	0.236	0.0683	-0.0423	0.605	0.391	0.745
CCTCGGAGGACAACAGGGGGTCAGAGCTGCCAGA	1.81	2.48	0.582	3.99	2.09	3.22	1.09	1.92	-0.264	1.13	-0.238	1.33	0.527	1.03	1.56	3.18	0.0814	3.3	0.607	2.71
ATATGTAGGTTAGCTGGGGACATTCAGACTAGGC	1.86	1.8	0.679	1.14	0.544	2.64	3.46	2.89	1.12	2.16	6.96	6.07	2.18	1.88	1.9	2.92	0.356	1.71	1.2	1.22
ATCTCTAGTTAACCAAGTTCAGTGAATGCCGAAC	0.219	1.08	1.32	0.741	0.807	0.492	-0.088	0.244	0.153	0.13	-0.131	0.461	0.59	1.22	1	2.1	3	0.723	1.21	0.932
TCTATTAGTTGTTTAGGGCAACCGAAACAGCGGA	0.479	0.468	0.25	0.727	1.15	0.938	-0.0257	2.1	3.88	2.99	1.98	1.19	1.27	0.951	0.794	0.621	0.33	0.698	1.2	1.13
TCTAGTTGGTCACGGCGGTCACACACGACGGGTA	0.993	1.08	0.832	0.799	0.516	1.39	1.12	1.99	3.11	2.43	2.36	3.13	1.09	1.25	1.16	0.555	0.174	0.871	0.669	2.52
ACTTACGGGTCAACGAGGTTATATCACGCGTATA	6.93	5.07	1.5	4.54	1.09	5.82	5.28	4.92	2.11	3.79	2.95	3.92	0.992	1.71	2.52	5.03	3.3	4.76	0.919	4.28
CCTACTGGGCCAGTCAGAGGTCATTGATCATATG	2.43	3.71	5.39	3.58	-0.105	3.66	2.18	3.32	0.876	2.2	3.73	3.52	-0.533	-0.399	2.3	4.85	1.42	4.37	0.375	2.92
CGTCCAAGGTCAGCATGTCAGTGAAAGCGACGTG	5.06	3.16	-0.309	2.27	-0.251	4.07	2.43	3.09	0.443	1.45	2.52	2.35	-0.0905	-0.674	2.58	2.41	0.102	3.01	0.765	4.93
